Reference: PubChem BioAssay (EPA / NIEHS)
Where “and” joins values, the source holds several entries; their conditions need not be identical. Equal entries are not always repeated. Some structures have more than one record in an assay (separate samples or runs), and their calls can disagree. Calls of active or inactive are those of the source. Rule for the calls: active = hit-call score of the fitted dose curve at least 0.9, where 1 is the maximum; inactive = score below 0.9.

Read-out: not listed separately
Experiment: BSK_BE3C_SRB: Viability Assessment in the BioMAP Diversity Plus: BE3C Assay (AID 2283028);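 for AC50: fitted both ways so AC50 may mark signal gain or loss versus DMSO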
Details: primary human bronchial epithelial cells
Method in brief: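 Primary human bronchial epithelium; chemical dosing, 24 h; 10% TCA fix, 0.1% SRB stain, A560; bidirectional fit vs DMSO baseline.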

Row | Structure (SMILES) | AC50 | outcome
1 | CC/C(=C(\c1ccccc1)c1ccc(OCCN(C)C)cc1)c1ccccc1 | 4.81 µM (active) and 5.24 µM (active) | –
2 | O=C(O)C(F)(F)C(F)(F)C(F)(F)C(F)(F)C(F)(F)C(F)(F)C(F)(F)C(F)F | – | inactive
3 | CC(C)(CO)CO | – | inactive
4 | CC(=O)c1ccc(C)cc1 | – | inactive
5 | CCCCCCCC1CCCC1=O (configuration not stated) | – | inactive
6 | CC=CC(=O)C1=C(C)C=CCC1(C)C | – | inactive
7 | CC(C)CCCC(C)(C)O | – | inactive
8 | C=C(C)C(=O)OCCC(F)(F)C(F)(F)C(F)(F)C(F)(F)C(F)(F)C(F)(F)C(F)(F)C(F)(F)F | – | inactive

Read-out: Thrombomodulin, THBD (gene 7056)
Experiment: BSK_3C_Thrombomodulin: BioMAP Diversity Plus: 3C Assay for Thrombomodulin Biomarker Activity (AID 2283029)
Details: primary human endothelial cells (HUVEC); actives raise or lower the signal
Method in brief: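 HUVEC, 3C conditions; compound 24 h; thrombomodulin by ELISA; bidirectional curve fit vs DMSO baseline; parallel SRB total-protein staining for cytotoxicity.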

Row | Structure (SMILES) | AC50 | outcome
9 | CC/C(=C(\c1ccccc1)c1ccc(OCCN(C)C)cc1)c1ccccc1 | 12.6 µM (active) | inactive
10 | O=C(O)C(F)(F)C(F)(F)C(F)(F)C(F)(F)C(F)(F)C(F)(F)C(F)(F)C(F)F | – | inactive
11 | CC(C)(CO)CO | – | inactive
12 | CC(=O)c1ccc(C)cc1 | – | inactive
13 | CCCCCCCC1CCCC1=O (configuration not stated) | – | inactive
14 | CC=CC(=O)C1=C(C)C=CCC1(C)C | – | inactive
15 | CC(C)CCCC(C)(C)O | – | inactive
16 | C=C(C)C(=O)OCCC(F)(F)C(F)(F)C(F)(F)C(F)(F)C(F)(F)C(F)(F)C(F)(F)C(F)(F)F | – | inactive
